Compounds with a hit are over-represented: about 4.1% of the library has one in this group of screens.
CSC inhib: cancer stem cell inhibition; cancer stem cell-like cells viability, luminescence; inhibition, % at 7.5 µM; actives 1.1% (n = 300,000); in the data active means inhibition above about 75%; tested in HMLE shEcad cells
Beta apoptosis: blocks beta cell apoptosis; actives 0.8% (n = 300,000); INS-1E cytokine-induced death, ATP luminescence, 48 h; percent of positive-control rescue, neutral wells zero; protection from apoptosis, % (no concentration beside the values);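 active means Every replicate reaches about 75%, or at least half do and their mean reaches it too, limit read from the data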;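 further: 0% = cytokine-treated negative control wells and 100% = positive control rescue; higher means more ATP so stronger rescue from cytokine killing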
Bfl-1 A1 inh: inhibitors of the anti-apoptotic protein A1, read as caspase activation | MEF A1-2A-BIM cells, Caspase-Glo 3/7 luminescence, 3 h; percent of clofoctol response, vehicle zero | caspase activation, % (test concentration not listed) | actives 0.066% (n = 330,000);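 active means over half of replicate activation scores above 10%, or exactly half above 10 with the replicate mean above 10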
aSyn UTR inh: 5' untranslated region of α-synuclein, MLPCN primary screen | alpha-synuclein 5'UTR reporter, inhibitor activity | AID 1813 | inhibition, % (tested at 7.5 µM) | actives 0.82% (n = 300,000); in the data active means inhibition above about 60%;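 further: H4 neuroglioblastoma cells stably carrying SNCA 5'UTR luciferase fusion; 0% = DMSO wells and 100% = positive control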
Mdm2 MdmX PPI: human Mdm2/MdmX binding inhibition; actives 3% (n = 330,000); AID 485346; inhibition, % at 8 µM; SaOS-2 split-luciferase Mdm2/MdmX complementation, luminescence; O15151+Q00987;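 active means inhibition of at least 50% at 8 µM in the primary screen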
Target sequence (O15151 whole entry, looked up): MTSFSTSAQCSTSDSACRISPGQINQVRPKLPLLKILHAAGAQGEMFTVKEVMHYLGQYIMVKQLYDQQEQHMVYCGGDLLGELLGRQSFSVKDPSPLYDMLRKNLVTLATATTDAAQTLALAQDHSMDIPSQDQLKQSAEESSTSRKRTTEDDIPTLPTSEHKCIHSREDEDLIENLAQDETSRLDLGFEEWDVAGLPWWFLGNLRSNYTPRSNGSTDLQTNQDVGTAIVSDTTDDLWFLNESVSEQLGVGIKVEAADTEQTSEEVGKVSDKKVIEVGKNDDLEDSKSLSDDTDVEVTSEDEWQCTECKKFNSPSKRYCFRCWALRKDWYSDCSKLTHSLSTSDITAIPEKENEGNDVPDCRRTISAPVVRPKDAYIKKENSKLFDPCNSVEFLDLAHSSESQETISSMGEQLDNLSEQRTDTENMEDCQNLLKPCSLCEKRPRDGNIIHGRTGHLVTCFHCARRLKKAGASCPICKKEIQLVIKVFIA
Target sequence (Q00987 whole entry, looked up): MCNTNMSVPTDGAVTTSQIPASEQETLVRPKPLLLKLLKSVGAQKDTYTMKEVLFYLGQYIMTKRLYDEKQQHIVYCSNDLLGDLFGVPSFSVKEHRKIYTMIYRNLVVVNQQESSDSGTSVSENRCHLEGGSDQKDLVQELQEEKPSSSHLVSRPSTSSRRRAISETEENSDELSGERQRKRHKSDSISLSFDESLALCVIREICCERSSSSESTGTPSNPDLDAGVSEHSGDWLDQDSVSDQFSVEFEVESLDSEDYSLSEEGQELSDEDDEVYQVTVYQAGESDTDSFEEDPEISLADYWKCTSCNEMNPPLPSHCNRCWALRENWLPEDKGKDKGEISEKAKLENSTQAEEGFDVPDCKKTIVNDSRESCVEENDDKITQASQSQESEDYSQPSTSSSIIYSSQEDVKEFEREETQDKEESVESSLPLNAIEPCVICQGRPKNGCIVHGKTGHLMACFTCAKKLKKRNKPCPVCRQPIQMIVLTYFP
Mdm2-MdmX conf: human Mdm2/MdmX binding inhibition, confirmed. luminescent assay. inhibition, % at 8 µM. AID 489028. shares compounds with Mdm2 MdmX PPI. actives 55% (n = 10,000); in the data active means inhibition above about 40%
Full FLuc ctr: inhibits full-length luciferase, flagging false Mdm2/MdmX hits. inhibition, % at 8 µM. shares compounds with Mdm2 MdmX PPI. SaOS-2 full-length luciferase counterscreen, luminescence. AID 504607. actives 77% (n = 6,200);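 active means mean inhibition at 8 µM reaching about 37%, which flags the compound as non-specific, limit read from the data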;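 further: p53-null SaOS-2 cells with luciferase driven by a doxycycline-inducible promoter; compound on cells about two nights before reading with doxycycline added after day one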
Numbers without * were called inactive; . = not tested or not shown.

SMILES | CSC inhib | Beta apoptosis | Bfl-1 A1 inh | aSyn UTR inh | Mdm2 MdmX PPI | Mdm2-MdmX conf | Full FLuc ctr
O=C(Nc1nc(-c2ccccn2)cs1)c1cc2ccccc2o1 | 47 | 2 | 1 | -61 | 52* | 55* | 53*
COc1ccc(C(=O)Oc2c(CN3CCOCC3)cc(Cl)c3cccnc23)cc1 | 14 | 54 | 0 | 54 | 55* | 35 | 43*
C#CCNC(=O)C1=C[C@H](c2csc3ccccc23)C[C@H](OCc2ccc(CO)cc2)O1 | -8 | -3 | 0 | 1 | 6 | . | .
COCCNCC(=O)Nc1ccc(C)c(S(=O)(=O)N2CCCCC2)c1 | 5 | 0 | 0 | 14 | 8 | . | .
COc1cnc(-c2ccccn2)nc1N(C)C | 45 | 81* | 0 | 99* | 72* | 79* | 42*
CCCNC(=O)c1ccc2c(=O)c(O)c(-c3ccc(OC)cc3)[nH]c2c1 | 29 | 0 | 0 | 88* | 50* | 14 | .
Cn1ncc2c(Nc3cccc(Cl)c3)nc(Nc3cccc(Cl)c3)nc21 | 115* | 52 | -1 | -1 | 50* | 20 | .
N#Cc1c([N+](=O)[O-])cc([N+](=O)[O-])cc1S(=O)(=O)Cc1ccccc1 | 125* | 113* | -1 | . | 98* | 96* | 0
CN(C)Cc1c(O)ccc2c1O/C(=C\C=C\c1ccccc1)C2=O | 51 | -27 | 1 | -2 | 101* | 72* | 21
NC(=S)N/N=C/c1c(O)ccc2ccccc12 | . | 71 | 0 | 41 | 50* | 36 | 45*
CCC(=O)NC(/C=C/c1ccccc1)c1cc([N+](=O)[O-])c2cccnc2c1O (stereo not given) | 151* | 77* | 0 | -94 | 64* | 19 | .
Cc1ccc(-n2ncc3c(SCc4ccccn4)ncnc32)c(C)c1 | 31 | 6 | 1 | -35 | 84* | 78* | 28
COc1cc(NC(=O)CCC(=O)Nc2ccc3nc(N4CCOCC4)cc(C)c3c2)cc(OC)c1OC | -7 | 0 | 0 | -49 | 5 | . | .
Cc1nn(Cc2ccccc2Cl)c2sc(C(=O)Nc3nccs3)cc12 | 7 | 1 | -1 | 6 | 18 | . | .
CC(=O)Nc1ccc(NC(=O)C(C)OC(=O)CC23CC4CC(CC(Br)(C4)C2)C3)cc1 (stereo not given) | -16 | -5 | 0 | . | 1 | . | .
N#Cc1c(N)nc2c(c1-c1ccc3c(c1)OCO3)CCc1ccccc1-2 | 82* | 13 | 0 | 29 | 65* | 36 | 92*
CCN1CCN(c2cc(C)c3cc(NC(=S)N4CCOCC4)ccc3n2)CC1 | 3 | -6 | 0 | -24 | 17 | . | .
C=CCn1c(COc2ccccc2)nnc1SC(C)C(=O)N/N=C/c1cc(Cl)ccc1O (stereo not given) | 58 | 26 | 2 | . | 65* | 60* | 31
COC(=O)c1ccc(OCC2c3cc(OC)c(OC)cc3CCN2C(C)=O)cc1 (stereo not given) | -1 | -2 | -1 | 38 | -1 | . | .
COc1ccccc1CNC(=S)Nc1ccc2nc(N3CCN(C)CC3)cc(C)c2c1 | 80* | -5 | 1 | -52 | 54* | 50* | 61*
Cc1ccc(/C=C/c2onc(C)c2S(=O)(=O)N2CCC(C(=O)N3CCCCC3)CC2)cc1 | 29 | 17 | 0 | 19 | 44 | . | .
Cc1ccc(OCC(=O)NCCNC(=O)c2ccccn2)cc1 | . | 3 | 1 | 12 | 2 | . | .
CSc1nc(C)cc(OCC(=O)N/N=C/c2ccccc2O)n1 | 89* | 65 | 0 | 42 | 58* | 64* | 39*
COC(=O)/C=c1\[nH]c2nnc(C)n2c1=O | -17 | . | -1 | 9 | 7 | . | .
CCCCOc1ccc(C(=O)N2CCN(c3ccc(N4CCOCC4)nn3)CC2)cc1 | 12 | 6 | 0 | 9 | 4 | . | .
COc1ccc(N=C2NN=C(c3ccc4c(c3)OCCO4)CS2)cc1 | -12 | -9 | 0 | -56 | 11 | . | .
O=S(=O)(c1cnc[nH]1)N1CCN(C(c2ccc(F)cc2)c2ccc(F)cc2)CC1 | 0 | 3 | 1 | -15 | 4 | . | .
